The values below come from PubChem BioAssay.

The other results are listed elsewhere or left out.

The test deals with Regulator of G-protein signaling 19 (Homo sapiens) (UniProt P49795). The experiment in a line: small molecules altering RGS protein interactions with GNAO1 – biochemical, multiplexed beads, flow cytometry, RGS4/7/8/16/19, primary screen (AID 1504).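 Also: fluorescently labeled Galpha-o bound to GDP with aluminium fluoride binding biotinylated RGS beads.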 To be noted: multiplexed bead flow cytometry, measured here: RGS19 interaction, at 10 µM. A general note: In flow cytometry, cells or beads pass a laser one at a time.

`CC(C)N(CC#CCC1(O)c2ccccc2-c2ccccc21)C(C)C` had an RGS19–Galpha-o binding response of 78.4%.
